Here are results for 26 compounds from PubChem BioAssay AID2685 (National Center for Advancing Translational Sciences (NCATS), 2010).

SMILES strings stand for the structures. Screen size: about 320,000 compounds; about 2,100 (0.66%) were called active. Not shown: some 53% with an inconclusive outcome. The call rests on the fitted dose curve; in most records, active means well fitted inhibition curve with a large enough effect in the signal ratio, with a control signal flat (not every such curve was filed as active); inconclusive means small, poorly fitted or top-dose-only effect, or effect the other way, or a change in a side signal; inactive means flat fitted curve, though single readings scatter; the % refers to the signal ratio. Shown is part of a subset that was picked to be rich in actives.
Potency means the concentration at half of the fitted maximal effect.

The nature of the assay: qHTS Assay for Lipid Storage Modulators in Drosophila S3 Cells.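 On cell number change: cells counted by Cell Tracker Red CMTPX staining in the red channel.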 The conditions noted are these: BODIPY lipid droplet fluorescence, 18-24 h, cells fed with added oleic acid; cell number change: measured here: cell count max response; series mostly up to 46.1 µM. Put shortly: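 Drosophila S3 cells got compounds at several concentrations plus oleic acid (400 uM solution). Laser-scanning cytometry with 488 nm excitation read lipid droplets at 500-530 nm and cells at 575-640 nm. Percent activity was relative to 20 uM Triacsin C.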
In general terms: Quantitative high-throughput screening tests each substance at several concentrations.
In the case of `CC1CC(Nc2ccccc2)=CC(=O)O1` (stereo not given), the Potency result was “inactive”. For the compound `Cc1ccc(NC(=O)COC(=O)CCc2ccc(S(=O)(=O)N3CCOCC3)cc2)c(C)c1`, the Potency entry is “inactive” and the cell number change was 16.8%. The like results for `COC(=O)c1ccc2c(=O)n(-c3ccccc3)c(=S)[nH]c2c1` were, in that order, “inactive” and 5.89%. Turning to `CCOC(=O)c1[nH]c(C)c(C(=O)OCCN2C(=O)c3ccccc3C2=O)c1C`, the Potency entry is “inactive” and the cell number change turned out to be -20.4%. On the same counts, the results for `O=C(O)C1C2C=CC(O2)C1C(=O)Nc1ccc(S(=O)(=O)N2CCc3ccccc32)cc1` (stereo not given) are “inactive” and -9.33%. Regarding `CCCN(CC(=O)Nc1ccccc1OC)C(=O)CCC(=O)c1ccc(F)cc1`, the Potency was 820 nM (active) and the cell number change is -6.3%. For the compound `Cc1cccc(N(Cc2cc(=O)[nH]c3ccccc23)C(=O)CCl)c1`, the Potency is 20600 nM (active) and the cell number change is -1.53%. For `CC1(C)Cc2c(cnn2-c2cccc(F)c2)C(NC(=O)CN2CCCC2=O)C1` (stereo not given), the Potency entry is “inactive” and the cell number change is -1.15%. Take `COC(=O)COc1coc(CN2CCN(c3cccc(Cl)c3)CC2)cc1=O`: the Potency entry was “inactive” and the cell number change is 12.5%.

Turning to `O=C(COC(=O)COc1ccc(Nc2ccccc2)cc1)NCc1ccco1`, the Potency entry is “inactive” and the cell number change was 8.25%. Turning to `COc1cccc(/C=C2\SC(=O)N(CC(=O)NC3CCS(=O)(=O)C3)C2=O)c1` (stereo not given), the Potency result was “inactive” and the cell number change is 0.472%. For the compound `CC(=O)C1=C(O)C(=O)N(Cc2ccccc2)C1c1ccc(F)cc1` (stereo not given), the Potency entry is “inactive” and the cell number change is -7.48%. Turning to `OC1(CN2CCOCC2)C2CN3CCN(C2)CC1(c1ccccc1)C3` (stereo not given), the Potency result is “inactive” and the cell number change is 10%. `COc1ccc(NC(=O)CN(C)C(=O)c2ccc(COc3ccccc3)cc2)cc1`: the Potency entry is “inactive” and the cell number change came out at -6.23%. In the case of `O=C(Nc1cccc([N+](=O)[O-])c1)Nc1cccc([N+](=O)[O-])c1`, the Potency entry was “inactive” and the cell number change worked out at -6.97%.

With `Cc1ccc(-n2nc3c(=O)n(CC(=O)NCc4ccc(C)o4)nc(C)c3c2C)cc1`, the Potency result was “inactive” and the cell number change is -10.7%. In the case of `COc1cc(CN2CCSCC2)cc(OC)c1OC`, the Potency result was “inactive” and the cell number change was -0.391%. With `CCOC(=O)C1CCN(Cc2ccc(OC)c(OCc3ccccc3)c2)CC1`, the Potency result was “inactive” and the cell number change is -8.13%. With `O=C(NCCO)c1ccccc1O`, the Potency result was “inactive” and the cell number change amounted to 26.5%.

For `CCCN(CC(=O)Nc1ccccc1OC)C(=O)C1CCCC1`, the Potency was 3660 nM (active). For the compound `Cc1ccc(-c2nnc(SCC(=O)Nc3nccs3)n2N)cc1`, the Potency entry is “inactive” and the cell number change is -14.7%.

In the case of `COc1cc(/C=C/C(=O)OCC(=O)N(C)C2CCS(=O)(=O)C2)ccc1OC(F)F` (stereo not given), the Potency entry was “inactive” and the cell number change was 9.45%. The like results for `O=C(NCc1ccc(Cl)cc1)c1cc([N+](=O)[O-])ccc1Cl` were, in that order, “inactive” and 16.3%. The like results for `CCC(=O)NC1(C(F)(F)F)C(=O)Nc2c1c(=O)n(C)c(=O)n2C` (stereo not given) were, in that order, “inactive” and 7.51%. In the case of `Cc1ccc(OCC(=O)N2CCN(C(=O)Cc3ccccc3)CC2)cc1`, the Potency entry is “inactive” and the cell number change is 24.1%. On to `COc1ccc(C(c2nnnn2C(C)C)N2CCN(C(=O)c3ccco3)CC2)cc1` (stereo not given), for which the Potency was 25.9 nM (active) and the cell number change amounted to 10.1%.
